PLK1 kinase inh – PLK1 (human) kinase inhibition; AID 619; recombinant PLK1 kinase, TR-FRET peptide phosphorylation; P53350; inhibition, % at 10 µM; actives 0.53% (n = 97,000);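 active = inhibition of 50% or more in the single-concentration screen; inactive = inhibition below 50%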;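 also: 0% = DMSO max control and 100% = H-89 dihydrochloride min control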
Target sequence (P53350 whole entry, looked up): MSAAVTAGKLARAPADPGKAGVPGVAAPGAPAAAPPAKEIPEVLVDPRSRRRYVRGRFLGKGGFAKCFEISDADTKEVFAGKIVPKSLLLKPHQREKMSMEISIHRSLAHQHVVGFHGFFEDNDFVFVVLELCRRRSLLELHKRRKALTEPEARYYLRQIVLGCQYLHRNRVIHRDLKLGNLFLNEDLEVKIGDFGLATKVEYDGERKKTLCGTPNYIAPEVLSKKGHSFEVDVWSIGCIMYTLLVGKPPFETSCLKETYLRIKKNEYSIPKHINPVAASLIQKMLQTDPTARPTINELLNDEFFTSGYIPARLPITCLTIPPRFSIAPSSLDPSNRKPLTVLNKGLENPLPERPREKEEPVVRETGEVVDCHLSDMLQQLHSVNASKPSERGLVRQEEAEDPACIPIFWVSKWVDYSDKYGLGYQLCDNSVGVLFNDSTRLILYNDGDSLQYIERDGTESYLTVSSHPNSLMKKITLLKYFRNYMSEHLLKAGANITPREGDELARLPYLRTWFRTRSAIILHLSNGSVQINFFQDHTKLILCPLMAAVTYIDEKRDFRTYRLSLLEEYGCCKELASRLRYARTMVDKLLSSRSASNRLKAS
DAT uptake mod – modulates human dopamine transporter uptake under cocaine; Q01959; LLC-PK1 hDAT cells, [14C]-dopamine uptake with cocaine IC80; actives deviate in either direction; B-score at 10 µM; actives 1.3% (n = 110,000);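 active = Z score or B-score, a plate-position-corrected score, falls beyond the plate's 99.7% confidence bounds, in either direction; inactive = both scores lie inside the 99.7% bounds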;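 also: scored against the spread of the other compound wells on the same plate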
PLK1 PBD inh – blocks phosphopeptide binding to human Plk1 polo box domain. Plk1 PBD phosphopeptide binding, fluorescence polarization. P53350. inhibition, %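 (tested at about 20 µM)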. actives 0.13% (n = 97,000). AID 693; in the data active = inhibition above about 34%, passing the limit was not always enough
PTK2B oligo ant – antagonists of human Pyk2 oligomerization; Q14289; Q293 cells, Pyk2 FERM NanoBiT luminescence; hits give low values; z-score (the deposit names both 25 µM and 10 µM); actives 0.83% (n = 99,000); AID 1347419;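 active = Z-score of -3 or lower, scaled per plate to the spread of control and sample wells; inactive = z-score above -3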;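 also: negative z-score means lost luminescence so less FERM oligomerization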
Cav3 T inh – human Cav3.2 channel inhibition, primary screen | actives 4% (n = 100,000) | O95180 | Cav3.2-expressing cells, Fluo-4 calcium fluorescence FDSS; hits give low values | AID 449739 | B-score at 10 µM;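 active = single-dose well whose peak fluorescence ratio is a statistical outlier from its plate by either plate-standardised score or position-corrected B-score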
SDO1 yeast rescue – compounds rescuing growth of sdo1-depleted yeast, bone marrow failure model | S. cerevisiae sdo1-depleted JHY4D growth rescue, OD600 30 h; hits give high values; pdr5 snq2 efflux-pump mutant strain | z-score at 10 µM | actives 0.21% (n = 140,000) | AID 817;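 active = z-score above 3 at both the 24 hr and the 30 hr optical density reads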;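 also: z-score against mean and SD of all compound wells on the same plate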
Starred values were filed as active, the others as inactive; nt = no result given. Hits are enriched below; roughly 4.7% of the tested compounds scored in any of these assays.

SMILES	PLK1 kinase inh	DAT uptake mod	PLK1 PBD inh	PTK2B oligo ant	Cav3 T inh	SDO1 yeast rescue
Cc1cccc2cc(CN(Cc3nnnn3C3CCCC3)C3CCCCC3)c(=O)[nH]c12	-10	0.93	-8	0.76	0.44	nt
COc1ccc(C2NC(=S)NC3=C2CCc2cc(OC)ccc23)cc1 (stereo not given)	-11	0.0032	8	0.31	-1.6	-1.7
CCCCc1ccc(CC2S/C(=C(\C#N)C(=O)N3CCOCC3)N(c3ccccc3)C2=O)cc1 (stereo not given)	-2	1.3	9	0.33	-3.9*	-0.54
COc1ccc(-n2c(COc3cccc(C)c3)nnc2SCC(=O)NCc2ccco2)cc1	-14	-0.044	5	-0.41	-3.1	-1.3
CC(=O)N1CCN(CC(=O)Nc2ccc(Cl)c(S(=O)(=O)N(C)C)c2)CC1	nt	nt	nt	nt	nt	0.74
Cc1ccsc1C(=O)Nc1ccc2c(c1)OCCO2	nt	nt	nt	nt	nt	-0.08
CC(C)COc1ccc(C(=O)NCc2ccco2)cc1	-6	-7.8*	11	-0.63	-0.21	-0.53
CCn1nc(C(=O)OCC(=O)c2c[nH]c3ccccc23)c2ccccc2c1=O	-4	-0.11	15	-2.5	-0.034	-1
CCOC(=O)N1CCN(c2nc(SC)nc3sc4c(c23)CC(C)(C)OC4)CC1	nt	-0.82	nt	-0.56	-4.7*	nt
CCCCCCN1CC(C(=O)OCC)C(=O)C1=O (stereo not given)	nt	nt	nt	nt	nt	0.57
Cc1nc(-c2cccc(S(=O)(=O)N3CC(C)OC(C)C3)c2)cs1 (stereo not given)	4	0.62	11	-1.4	0.24	-1.2
Cc1cc(C)c(O)c(-c2cc(C(=O)Nc3ccc(S(=O)(=O)N4CCOCC4)cc3)[nH]n2)c1	-11	-0.086	-21	-3.2*	-0.45	0.43
Cc1ccccc1N(CC(=O)N/N=C/c1ccc(N(C)C)cc1)C(=O)c1ccccc1	-7	nt	-15	-0.95	-4.5*	0.27
Cc1ccc(C2CC2C(=O)NNC(=S)Nc2cccc(C)c2)cc1 (stereo not given)	-3	0.56	7	-0.1	-8.7*	-1.9
Cc1c([N+](=O)[O-])c([N+](=O)[O-])nn1CC(=O)N1CCCCC1	nt	nt	nt	nt	nt	1.7
CCOC(=O)c1cc(C)n(Cc2ccc(OCC)c(OC)c2)c1C	1	1.8	14	-1.3	-1.8	-0.93
C/C(Cn1cnc([N+](=O)[O-])n1)=N/NC(=O)COc1c(Cl)cc(Cl)cc1Cl	nt	nt	nt	nt	nt	0.26
COC(=O)C(NC(=O)c1ccccc1C)(Nc1ncc(S(=O)(=O)c2ccc([N+](=O)[O-])cc2)s1)C(F)(F)F (stereo not given)	-15	0.23	7	0.24	-7.8*	0.64
O=C(N[C@@H](Cc1ccccc1)C(=O)OCc1ccccc1)c1nc[nH]c1C(=O)N1CCN(c2ccccc2)CC1	nt	-0.17	nt	nt	-2.3	nt
O=C(CN1/C(=C(/O)c2ccccc2)C(=O)c2ccccc2S1(=O)=O)c1ccccc1	-11	-0.4	2	-1.4	-6.9*	-0.26
CCOC(=O)/C(C#N)=C\C=C1C=CN(C)C=C1	-33	-0.95	-133	0.02	-4.8*	0.9
CN(C)S(=O)(=O)c1ccc(C(=O)Nc2ccc(F)cc2F)cc1	66*	0.032	-8	nt	0.33	0.25
COC(=O)Cc1c[nH]c2cccc(OCC(O)CN(Cc3ccc([N+](=O)[O-])cc3)C(C)(C)C)c12 (stereo not given)	-5	0.0023	-17	-0.89	-6.4*	-1.7
O=C1c2ccccc2-c2onc3ccc(NCCCn4ccnc4)c1c23	68*	0.27	35	nt	-1.2	1.8
O=C(NCc1ccc(F)cc1)C(=O)NCC1OCCN1C(=O)c1cccs1 (stereo not given)	nt	nt	nt	nt	nt	0.32
SMILES	PLK1 kinase inh	DAT uptake mod	PLK1 PBD inh	PTK2B oligo ant	Cav3 T inh	SDO1 yeast rescue
CCN(CC)S(=O)(=O)c1ccc(Cl)c(C(=O)Nc2cc(C)nn2-c2ccccc2C(F)(F)F)c1	nt	nt	nt	nt	nt	0.4
CCOc1ccccc1OCCCCCc1c(C)n[nH]c1C	13	0.61	-8	-0.28	-3.6*	-0.8
Nc1c(C(=O)N2CCOCC2)sc(=S)n1-c1ccccc1	-13	2.6	-19	1.1	0.35	-0.66
CCn1c(SCC(=O)Nc2nc3c(s2)CCCC3)nnc1-c1ccccc1	-3	3.7*	12	-2.1	-1.5	-0.21
O=C(c1ccco1)N1CCN=C1SCc1cccnc1	-9	1.1	16	1.9	0.95	-0.06
Cc1c(C(=O)NCC2COc3ccccc3O2)oc2ccc(S(=O)(=O)N(C)C3CCCCC3)cc12 (stereo not given)	-1	-0.0059	-17	-0.51	-4.3*	0.81
Cc1c(C(=O)Nc2ccc(Cl)cc2)c2ccccn2c1C(=O)c1ccccc1	6	-9.5*	-19	-0.38	-0.9	-1.2

Assay outcomes from PubChem BioAssay.
